# Source: PubChem BioAssay (NCATS)
# Values joined by “and” are separate entries in the source; they are usually repeats but may differ in a detail not shown here. Identical values can stand only once. Inconclusive results are not listed. Unmarked numbers belong to inactive results. Active and inactive are the calls of the source. The call rests on the fitted dose curve; in most records, active means well fitted curve in the direction sought with a large enough effect; inconclusive means small, poorly fitted or top-dose-only effect, or another doubt; inactive means no such curve, though single readings can be large; an effect the other way counts as inactive or inconclusive.
# How the values were obtained:
# [1] = Quantitative highthroughput screen to assess conditional lethalithy of NOMO1 cells grown in RPMI1640 with untreated serum (RPMI+s) (AID 1963876); further: nearly all actives have a fitted effect of over 35% in size;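 on viability: 100% = DMSO wells and 0% = empty wells without cells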
# Outline: (§1)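 Each medium arm—HPLM with 10% dialyzed FBS, or RPMI1640 with 5 mM glucose and 10% untreated or dialyzed FBS—was screened against an 11-point, 3-fold compound titration for 48 h at 37 °C, with CellTiter-Glo luminescence as endpoint.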
# [2] = Quantitative highthroughput screen to assess conditional lethalithy of P12 Ichikawa cells grown in Human Plasma-Like Medium with dialyzed fetal bovine serum (HPLM+ds) (AID 1963879); details: Potency: viability; further: nearly all actives have a fitted effect of over 35% in size; on viability: series mostly up to about 46 µM
# Outline: as §1
# [3] = Quantitative highthroughput screen to assess conditional lethalithy of P12 Ichikawa cells grown in RPMI1640 with untreated serum (RPMI+s) (AID 1963881); details: Potency: viability; further: nearly all actives have a fitted effect of over 35% in size;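 on viability: series mostly up to about 46 µM; 100% = DMSO wells and 0% = empty wells without cells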
# Outline: as §1
# [4] = Quantitative highthroughput screen to assess conditional lethalithy of SEM cells grown in Human Plasma-Like Medium with dialyzed fetal bovine serum (HPLM+ds) (AID 1963882); further: nearly all actives have a fitted effect of over 35% in size; on viability: series mostly up to about 46 µM
# Outline: as §1
# [5] = Quantitative highthroughput screen to assess conditional lethalithy of SEM cells grown in RPMI1640 with dialyzed fetal bovine serum (RPMI+ds) (AID 1963884); further: nearly all actives have a fitted effect of over 35% in size;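 on viability: series mostly up to about 46 µM; 100% = DMSO control wells and 0% = empty wells without cells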
# Outline: as §1
# [6] = Cellular viability qHTS for adrenocortical cancer (ACC) cell line SW-13 (AID 1963989); details: SW-13 ACC cells viability, CellTiter-Glo, 48 h; activity (max response): hits give low values; further: nearly all actives have a fitted effect of over 65% in size;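 on activity (max response): cells grown in serum-free medium with ITS supplement; on the % scale 0 is the no-effect control and ±100 the full control effect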
# Outline: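 Luminescent ATP read-out (CellTiter-Glo, 20 min at room temperature) measured metabolically competent SW-13 cells after 48 h compound treatment. Final concentrations spanned up to 46 uM; bortezomib served as positive control.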
# [7] = Quantitative highthroughput screen to assess conditional lethalithy of NOMO1 cells grown in RPMI1640 with dialyzed fetal bovine serum (RPMI+ds) (AID 1963877); further: nearly all actives have a fitted effect of over 30% in size;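 on viability: series mostly up to about 46 µM; 100% = DMSO control wells and 0% = empty wells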
# Outline: as §1
# [8] = Quantitative highthroughput screen to assess conditional lethalithy of SEM cells grown in RPMI1640 with unreated serum (RPMI+s) (AID 1963883); further: nearly all actives have a fitted effect of over 35% in size;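 on viability: 100% = DMSO wells and 0% = empty wells without cells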
# Outline: as §1
# [9] = Quantitative highthroughput screen to assess conditional lethalithy of NOMO1 cells grown in Human Plasma-Like Medium with dialyzed fetal bovine serum (HPLM+ds) (AID 1963878); further: nearly all actives have a fitted effect of over 35% in size;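 on viability: 100% = DMSO wells and 0% = empty wells on each plate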
# Outline: as §1
# [10] = Quantitative highthroughput screen to assess conditional lethalithy of P12 Ichikawa cells grown in RPMI1640 with dialyzed fetal bovine serum (RPMI+ds) (AID 1963880); details: Potency: P12-Ichikawa viability; further: nearly all actives have a fitted effect of over 35% in size;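 on viability: 100% = DMSO wells and 0% = empty wells on each plate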
# Outline: as §1
# [11] = Cellular viability qHTS for adrenocortical cancer (ACC) cell line NCI-H295R (AID 1963990); further: nearly all actives have a fitted effect of over 60% in size
# Outline: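 IC50 and maximal efficacy derive from four-parameter logistic modelling of titration curves, with reads scaled between DMSO-only wells (0%) and doxorubicin hydrochloride (100% inhibition). Compounds spanned up to 46 uM over 48 h.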
# Potency means the concentration at half of the fitted maximal effect.
compound,measurement,setting,value
CC(C)(C)NC(=O)[C@H]1CC[C@H]2[C@@H]3CC[C@H]4NC(=O)C=C[C@]4(C)[C@H]3CC[C@]12C,Potency,[1],2.35 µM (active)
same,Potency,[2],10.5 µM (active)
same,Potency,[3],11.8 µM (active)
same,Potency,[4],inactive
same,Potency,[5],inactive
same,activity (max response),[6],-6.83% and 2.59%
COC(=O)C1=CO[C@@H](O)[C@@H]2C(CO)=CC[C@@H]12,Potency,[7],inactive
O=C1NC(=O)[C@@H](c2cn3c4c(cccc24)CCC3)[C@H]1c1c[nH]c2ccccc12,Potency,[1],1.87 µM (active)
same,Potency,[2],1.48 µM (active)
same,Potency,[3],1.32 µM (active)
same,Potency,[8],0.59 µM (active)
COc1cc(C=CC(=O)CC(=O)C=Cc2ccc(O)c(OC)c2)ccc1O,Potency,[7],42.9 µM (active)
same,Potency,[9],24.1 µM (active)
same,Potency,[2],21.5 µM (active)
same,Potency,[10],34 µM (active)
same,Potency,[3],34 µM (active)
same,Potency,[4],19.1 µM (active)
same,Potency,[8],17.1 µM (active)
same,Potency,[5],21.5 µM (active)
CC(C)c1onc(-c2c(Cl)cccc2Cl)c1COc1ccc(C=Cc2cccc(C(=O)O)c2)c(Cl)c1,Potency,[7],inactive
same,Potency,[9],inactive
same,Potency,[2],inactive
same,Potency,[10],inactive
same,Potency,[3],inactive
same,Potency,[4],inactive
same,Potency,[8],inactive
same,Potency,[5],inactive
NC1=N[C@@]2(c3cc(NC(=O)c4ccc(F)cn4)ccc3F)COC[C@@H]2CS1,Potency,[1],0.372 µM (active)
same,Potency,[2],1.87 µM (active)
same,Potency,[10],3.32 µM (active)
same,Potency,[8],11.8 µM (active)
same,Potency,[5],inactive
COc1cc2nc(N3CCN(C(=O)C4COc5ccccc5O4)CC3)nc(N)c2cc1OC (stereo not drawn),Potency,[1],inactive
same,Potency,[3],inactive
same,Potency,[4],inactive
same,Potency,[8],inactive
same,Potency,[5],inactive
CN(C(Cc1ccc(OS(=O)(=O)c2cccc3cnccc23)cc1)C(=O)N1CCN(c2ccccc2)CC1)S(=O)(=O)c1cccc2cnccc12 (stereo not drawn),Potency,[1],inactive
same,Potency,[10],18.7 µM (active)
same,Potency,[3],14.8 µM (active)
same,activity (max response),[6],5.6%
same,Potency,[11],inactive
C=CC(=O)Nc1cc(NC(=O)c2ccc(C)c(NC(=O)c3ccno3)c2)cc(C(F)(F)F)c1,Potency,[1],inactive
same,Potency,[3],inactive
same,Potency,[4],inactive
same,Potency,[8],inactive
C#C[C@]1(O)CC[C@@H]2[C@@H]3CCc4cc(O)ccc4[C@H]3CC[C@@]21C,Potency,[1],inactive
same,Potency,[10],16.6 µM (active)
same,Potency,[4],14.8 µM (active)
same,Potency,[5],11.8 µM (active)
O=C(O)CCC1CCC(c2cc(F)ccc2F)(S(=O)(=O)c2ccc(Cl)cc2)CC1 (stereo not drawn),Potency,[1],1.48 µM (active)
same,Potency,[2],8.33 µM (active)
same,Potency,[10],14.8 µM (active)
same,Potency,[3],9.35 µM (active)
same,Potency,[4],inactive
same,Potency,[5],inactive
same,activity (max response),[6],-1.6%
same,Potency,[11],inactive
COc1ccc(CCC(=O)c2c(O)cc(O[C@@H]3O[C@H](CO)[C@@H](O)[C@H](O)[C@@H]3O[C@@H]3O[C@@H](C)[C@H](O)[C@@H](O)[C@@H]3O)cc2O)cc1O,Potency,[1],13.2 µM (active)
same,Potency,[10],inactive
same,Potency,[3],inactive
same,Potency,[4],inactive
same,Potency,[8],inactive
same,Potency,[5],inactive
CO[C@H]1C=CO[C@@]2(C)Oc3c(C)c(O)c4c(O)c(c(C=NN5CCN(C)CC5)c(O)c4c3C2=O)NC(=O)C(C)=CC=C[C@H](C)[C@H](O)[C@@H](C)[C@@H](O)[C@@H](C)[C@H](OC(C)=O)[C@H]1C,Potency,[1],inactive
same,Potency,[10],2.38 µM (active)
same,Potency,[3],3.78 µM (active)
same,Potency,[5],inactive
O=C(NC1CC1)c1cccc(-c2ccc3c(NC(=O)C4CC4)n[nH]c3c2)c1,Potency,[1],23.5 µM (active)
same,Potency,[2],10.5 µM (active)
same,Potency,[10],11.8 µM (active)
same,Potency,[3],11.8 µM (active)
same,Potency,[4],16.6 µM (active)
same,Potency,[8],14.8 µM (active)
same,Potency,[5],16.6 µM (active)
same,Potency,[6],3.55 µM (active)
same,Potency,[11],15.8 µM (active)
CC[C@H]1CN2CCc3cc(OC)c(OC)cc3[C@H]2C[C@@H]1C[C@@H]1NCCc2cc(OC)c(OC)cc21,Potency,[7],0.469 µM (active)
same,Potency,[9],0.526 µM (active)
same,Potency,[2],0.209 µM (active)
same,Potency,[10],0.418 µM (active)
same,Potency,[3],0.235 µM (active)
same,Potency,[4],0.166 µM (active)
O=S(=O)(N=Cc1c(O)ccc2ccccc12)c1cccs1,Potency,[1],inactive
same,Potency,[10],inactive
same,Potency,[3],inactive
same,Potency,[5],inactive
Nc1ccc(-c2ccc3ncc4ccc(=O)n(-c5cccc(C(F)(F)F)c5)c4c3c2)cn1,Potency,[1],0.0833 µM (active)
same,Potency,[2],0.148 µM (active)
same,Potency,[6],0.708 µM (active)
same,Potency,[11],0.126 µM (active)
CN[C@@H](C)C(=O)N[C@H]1CCCC[C@H]2CC[C@@H](C(=O)N[C@@H](c3ccccc3)c3cn(CCCCc4ccc(CCCCn5cc([C@@H](NC(=O)[C@@H]6CC[C@@H]7CCCC[C@H](NC(=O)[C@H](C)NC)C(=O)N76)c6ccccc6)nn5)cc4)nn3)N2C1=O,Potency,[1],inactive
same,Potency,[10],inactive
same,Potency,[3],inactive
same,Potency,[4],inactive
same,activity (max response),[6],-2.95%
same,Potency,[11],inactive
CN1C(C(=O)Nc2ccccn2)=C(O)c2ccccc2S1(=O)=O,Potency,[1],11.8 µM (active)
same,Potency,[2],11.8 µM (active)
same,Potency,[10],16.6 µM (active)
same,Potency,[3],14.8 µM (active)
same,activity (max response),[6],-11.3% and -19.8%
same,Potency,[11],inactive
O=C(C=Cc1cccnc1)NCCCCC1CCN(C(=O)c2ccccc2)CC1,Potency,[1],0.0059 µM (active)
same,Potency,[2],0.003 µM (active)
same,Potency,[10],0.0053 µM (active)
same,Potency,[3],0.0047 µM (active)
same,Potency,[8],0.0026 µM (active)
same,Potency,[5],0.0019 µM (active)
CC(=O)O[C@]1(C(C)=O)CC[C@H]2[C@@H]3C=C(Cl)C4=CC(=O)[C@@H]5C[C@H]5[C@]4(C)[C@@H]3CC[C@@]21C,Potency,[1],0.59 µM (active)
same,Potency,[2],2.96 µM (active)
same,Potency,[10],2.35 µM (active)
same,Potency,[3],2.96 µM (active)
same,Potency,[8],inactive
same,Potency,[5],inactive
CCCCCCCCCCCC1=C(O)C(=O)C=C(O)C1=O,Potency,[1],0.332 µM (active)
same,Potency,[2],2.09 µM (active)
same,Potency,[10],3.32 µM (active)
same,Potency,[3],2.09 µM (active)
same,Potency,[4],inactive
same,activity (max response),[6],-2.06%
same,Potency,[11],inactive
C[C@@H](O)[C@H]1C(=O)N2C(C(=O)OCOC(=O)C(C)(C)C)=C(SC3CN(C4=NCCS4)C3)[C@H](C)[C@H]12,Potency,[1],inactive
same,Potency,[4],inactive
same,Potency,[5],inactive
O=C(O)c1c(Cl)c(Cl)c(Cl)c(Cl)c1-c1c2cc(I)c(=O)c(I)c-2oc2c(I)c(O)c(I)cc12,Potency,[1],16.6 µM (active)
same,Potency,[2],8.33 µM (active)
same,Potency,[6],12.6 µM (active)
